Screening results as filed in PubChem.
A selection: hits, their analogues and other compounds. The true share with any hit is near 12%.
Lmaj promast: Leishmania major promastigote growth inhibition, primary screen; inhibition, % at 10 µM; Leishmania major promastigotes, resazurin fluorescence viability; 200,000 compounds, 9% hits; in the data active means inhibition above about 50%;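 further: promastigotes grown with compound for 44 hours at 28 °C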
INS promoter inh: inhibitors of insulin promoter-driven GFP, primary screen, imaging, TRM-6 cells (human fetal islet line), eGFP reporter, cell count. reporter expression induced with tamoxifen. inhibition, % at 2 µM. 130,000 compounds, 0.9% hits. AID 1273, 2008;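 active means inhibition above the mean plus 3 SD, with well images judged a real hit on visual review, cut at about 60% in these data, passing the limit was not always enough; inconclusive means inhibition over the cutoff but images rejected on review; inactive means inhibition not above the cutoff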
Insulin prom up: insulin promoter activators in MIN6 cells, imaging, high-content screening, mouse beta cells. z-score at 5 µM. AID 1625, 2009. 190,000 compounds, 0.3% hits. MIN6 insulin promoter-GFP reporter; hits give high values;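 active means z-score above 3 at 5 µM with at least 500 cells counted in the well; inconclusive means wells under 500 cells, flagged as cytotoxic or low count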
WT yeast gro inh: growth inhibition of WT strain, primary screen, mitochondrial fusion inhibitor project, WT and mutant strains, chemical genetic; mitochondrial fusion phenotypic screen; inhibition, % at 10 µM; 190,000 compounds, 2.1% hits; AID 1362, 2008; in the data active means inhibition above about 58%; tested in S. cerevisiae
Cl transport mod: KCC2 cotransporter modulators, thallium flux, primary screen, cell-based, HEK293 KCC2, FluoZin-2 fluorescence, MLSMR. Solute carrier family 12 member 5 (Homo sapiens), Q9H2X9. KCC2 cells, thallium flux FluoZin-2 fluorescence. B-score of Tl+ flux slope (higher = more flux/activation; lower = inhibition) at 10 µM. 190,000 compounds, 2.2% hits. AID 1456, 2008;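 active means thallium flux slope and its plate-corrected score both differing from the plate sample mean at a set confidence after two filtering rounds, in either direction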;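 further: slope of fluorescence scaled to starting intensity during 10 to 20 s after thallium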
ROMK primary: ROMK potassium channel modulators, primary screen, cell-based, thallium flux, MLSMR library. Tet-inducible ROMK, thallium flux fluorescence; actives lie on both sides. B-score at 10 µM. 130,000 compounds, 2% hits;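 active means signal ratio slope over the read window, or its plate-corrected B-score, at least 3 SD from the plate mean, either direction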;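 further: B-score of the F/F0 ratio slope over 7 to 12 s after thallium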
Target sequence (P48048 whole entry, looked up): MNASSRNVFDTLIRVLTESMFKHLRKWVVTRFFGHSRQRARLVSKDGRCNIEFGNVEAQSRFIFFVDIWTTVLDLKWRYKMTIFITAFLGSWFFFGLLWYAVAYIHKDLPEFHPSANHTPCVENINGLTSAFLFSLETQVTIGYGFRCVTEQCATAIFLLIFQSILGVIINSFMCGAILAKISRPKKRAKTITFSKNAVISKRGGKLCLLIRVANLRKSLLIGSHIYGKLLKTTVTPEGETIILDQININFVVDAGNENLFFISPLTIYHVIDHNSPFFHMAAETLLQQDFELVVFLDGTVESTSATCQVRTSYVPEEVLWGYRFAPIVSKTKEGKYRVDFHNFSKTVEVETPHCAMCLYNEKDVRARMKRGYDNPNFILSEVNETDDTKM
Numbers without * were called inactive; i = inactive; ? = inconclusive; nt = no result given.

SMILES	Lmaj promast	INS promoter inh	Insulin prom up	WT yeast gro inh	Cl transport mod	ROMK primary
O=C(CC1CCCCC1)N1CCCC(c2nc(-c3ccc(S(=O)(=O)N4CCCC4)cc3)no2)C1 (stereo not drawn)	55*	-9	0.13	38	0.0011	-2.3
Cc1sc(NC(=O)c2sc3nc4c(C)cccc4cc3c2N)c(C#N)c1C	56*	-22	nt	15	0.54	nt
COc1cc(CNC(C)c2ccccc2)c(Br)cc1OCC(N)=O (stereo not drawn)	6	10	-0.44	2	nt	-0.28
CSC1=NCCN1C(=O)c1cccc(C(F)(F)F)c1	2	nt	0.53	8	nt	nt
CN(C1CCCC1)C1CCN(C(=S)Nc2cc(F)cc(F)c2)CC1	77*	7	-0.17	11	-0.2	nt
O=C(CCC1CCCN(Cc2cccc3c2OCO3)C1)NCc1ccc(F)c(F)c1 (stereo not drawn)	87*	-4	nt	10	-0.61	-0.34
COC(=O)C(NC(C)=O)(Nc1nc2ccc(C)cc2s1)C(F)(F)F (stereo not drawn)	0	-8	-0.04	10	-0.11	0.21
C=CCn1c(SCC(=O)Nc2ccc3c(c2)OCO3)nnc1-c1ccccc1OC	-3	-36	nt	-11	nt	-0.64
Cc1nn(-c2ccccc2)c(N2CCCC2)c1/C=N/NC(=S)Nc1ccccc1C(F)(F)F	99*	18	-0.19	30	0.35	0.46
O=C(COc1ncnc2ccccc12)Nc1ccc(Cl)c([N+](=O)[O-])c1	72*	32	0.13	-7	-0.96	0.36
Cc1cc(SCC(=O)N/N=C/c2ccc(O)cc2O)c(C)cc1Br	100*	50	0.22	-12	i	nt
O=C(Oc1cccc2ccccc12)c1ccco1	9	nt	nt	-5	-1.7	nt
CCc1ccc(NC(=S)NC2CC3CCCC(C2)N3Cc2cccs2)cc1 (stereo not drawn)	91*	nt	-2.1	-1	-0.63	nt
N#C/C(=N\O)c1nc2ccccc2s1	-3	nt	0.4	8	-0.22	0.53
CN(C(=O)COC(=O)C1CCN(S(=O)(=O)c2cccs2)CC1)C1CCS(=O)(=O)C1 (stereo not drawn)	-5	43	0.55	4	0.41	nt
COC(=O)c1cn(C)c2ccc(S(=O)(=O)N3CCCCC3)cc2c1=O	1	nt	nt	-17	0.19	nt
Cc1ccc(CC2SC(=Nc3ccccc3)N(c3ccccc3)C2=O)cc1 (stereo not drawn)	53*	-24	0.13	61*	-0.6	-1.4
O=C(Nc1nc(-c2ccccc2)cs1)C1CCCCN1S(=O)(=O)c1ccccc1 (stereo not drawn)	93*	3	-0.33	19	-1.7	nt
CC(C)CCC(O)(CCC(C)C)C(=O)NN1CCCCC1	-8	nt	-0.33	-26	0.76	0.48
O=C(NC1CC1)C1CCN(C2CCN(C(=O)Cc3ccc4c(c3)OCO4)CC2)CC1	-2	-12	0.24	-5	0.31	-1.2
O=C(NCc1nc2ccccc2[nH]1)C1=C[C@@H](C2CCCCC2)C[C@@H](OCCCCO)O1	nt	nt	-0.41	nt	-0.8	nt
CC(C)Oc1ccc(C(CC(=O)NCc2ccco2)c2ccccc2)cc1 (stereo not drawn)	67*	29	nt	7	-1.2	nt
COc1ccc(Br)cc1/C=c1\sc2nc(-c3ccco3)nn2c1=O	nt	nt	0.09	nt	nt	nt
CCOc1ccc(OCCOCCOc2c(Cl)cccc2Cl)cc1	60*	20	nt	nt	-0.038	nt
COC(=O)c1ccc(-c2ccco2)n1Cc1ccccc1Cl	0	-10	-0.17	-5	-0.27	0.86
SMILES	Lmaj promast	INS promoter inh	Insulin prom up	WT yeast gro inh	Cl transport mod	ROMK primary
CSc1nc2ccc(NS(=O)(=O)c3ccc(Br)s3)cc2s1	nt	nt	-0.27	nt	nt	nt
COc1ccc2c(c1)Cc1sc(NC(=O)c3ccco3)nc1-2	53*	-15	-0.56	12	-1.3	nt
NC(=S)Nc1ccc2cc[nH]c2c1	2	-21	1	-1	0.53	0.53
CCOc1cc(N2CCOCC2)c(OCC)cc1NC(=O)CSc1cccc[n+]1[O-]	-7	27	-0.02	-11	0.48	nt
CN(Cc1ccccc1)C(=S)NC(=O)C1CCCCC1	4	nt	0.14	2	14*	nt
O=C(c1n[nH]c2ccccc12)N1CCN(S(=O)(=O)c2ccc3ccccc3c2)CC1	55*	nt	0.33	77*	-0.94	nt
Fc1cccc(F)c1CSc1nc2ccccc2[nH]1	100*	75*	-0.51	0	-0.68	-1.9
CCCC(C)C(=O)Nc1ccc(F)c(Cl)c1 (stereo not drawn)	23	10	0.6	10	-0.26	-0.31
CCc1ccccc1N1CC(C(=O)O)CC1=O (stereo not drawn)	-8	-194	-0.04	2	-0.19	0.27
O=C(NCCOc1ccc(Cl)cc1)c1ccc2ccccc2n1	-3	28	nt	62*	-0.0053	0.12
CC(=O)Nc1ccc(C(=O)OCC(=O)c2ccc(F)cc2)cc1	-11	45	-0.02	10	-2.7	0.09
CC(=O)n1cc([C@H]2C=C(C(=O)Nc3ccccc3)O[C@@H](OCc3ccc(CO)cc3)C2)c2ccccc21	60*	nt	-0.52	13	-2.7	nt
Cc1ccc(SCC(=O)Nc2ccc(S(=O)(=O)Nc3nccs3)cc2)cc1	-6	nt	0.15	-6	-0.67	nt
COc1ccc(OC)c(NC(=O)C2C3CCC(C3=C(C)C)C2C(=O)O)c1 (stereo not drawn)	-5	nt	0.7	-27	nt	nt
COc1cc(C(C)=O)ccc1OCC(=O)NCC1(N2CCCCC2)CCCCC1	-2	-21	nt	2	0.38	-1.3
O=C(CNc1cccc2ccccc12)c1ccc([N+](=O)[O-])cc1	2	nt	0.1	1	-0.14	nt
OCCN1CCN(CC#CCC(c2ccccc2)c2ccccc2)CC1	nt	nt	-0.41	nt	-0.67	nt
S=C(NCCc1ccccc1)N1CCn2cccc2C1c1cccnc1 (stereo not drawn)	95*	-67	-1.1	10	0.51	-2
COc1ccc(/C=N/NC(=O)c2ccc(Br)o2)cc1Cn1cc([N+](=O)[O-])cn1	-3	0	0.61	-10	-1.4	0.052
COc1cccc(C(=O)Oc2ccccc2/C=C\C(=O)c2cc3ccccc3o2)c1	100*	nt	0.98	17	0.54	nt
O=C(O)C1CCCN1S(=O)(=O)c1cccs1 (stereo not drawn)	-18	6	0.25	-2	0.0057	0.64
COc1ccc(-c2cn3cc(Cl)ccc3n2)cc1OC	45	nt	-0.36	-4	-0.64	-0.34
COc1cccc(NC(=O)c2ccco2)c1	-3	-68	0	-7	0.96	nt
